Results reported in publication PMC4552634, “A New Set of Chemical Starting Points with Plasmodium falciparum Transmission-Blocking Potential for Antimalarial Drug Discovery” (PLoS ONE, 2015).
Among all 13,000 compounds or so, about 3,200 (25%) showed an effect of 50% or more. Some of the results follow.

These molecules were tested on P. falciparum stage V gametocytes. Settings: 48 h, 5 µM; inhibitor.
Parameters: BacTiter-Glo ATP luminescence viability of purified stage V gametocytes in 384-well plates, per cent inhibition versus DMSO

| Compound | % Inhibition [%] |
| --- | --- |
| Cc1cc(NCC(c2ccccc2)c2ccccc2)nc(NCc2ccc(C(F)(F)F)cc2)n1 [TCMDC-138302] | 69.12 |
| CN=C(N)c1ccc(NC(=O)Nc2ccc(C(N)=NC)cc2)cc1 [TCMDC-137211] | 3.891 |
| CC(NC(=O)c1ccc(O)c(-c2ccc(Cl)c(Cl)c2)c1)C(=O)NCCN1CCCCC1 (stereo not drawn) [TCMDC-140857] | 27.12 |
| COc1ccccc1C(C)NCC(=O)Nc1cccc(C(=O)Nc2cccc(C(F)(F)F)c2)c1 (stereo not drawn) [TCMDC-124871] | 31.1 |
| O=C(Nc1ccc(Oc2ccccc2)cc1)N(Cc1ccc(-c2ccc(CN3CCNCC3)cc2)cc1)C1CCN(Cc2ccccc2)CC1 [TCMDC-139653] | 106.3 |
| O=C(Nc1ccc(N2CCNCC2)cc1)c1ccn2ncc(-c3cccc(Cl)c3)c2n1 [TCMDC-132663] | 113.1 |
| Cc1cc2c(cc1C(F)(F)F)N(C(=O)Nc1ccc(OCCN(C)C)c(C(F)(F)F)c1)CC2 [TCMDC-139850] | 18.6 |
| Cc1cccc2nc(-c3ccc(-c4ccc(CN5CCCCC5CO)cc4)cc3)[nH]c12.O=C(O)C(F)(F)F (stereo not drawn) [TCMDC-133824] | 10.09 |
| Cc1cc(N2CCN(C)CC2)nc2ccc(NC(=O)Cc3cccc(C(F)(F)F)c3)cc12 [TCMDC-123590] | 92.11 |
| CC(C)(C)c1ccccc1OCCCON1C(N)=NC(N)=NC1(C)C [TCMDC-131751] | 48.16 |
| O=C(/C=C/c1ccc(Cl)c(Cl)c1)NCCCCCN1CCN(C(=O)Nc2ccc(OC(F)F)cc2)CC1 [TCMDC-135733] | 4.05 |
| COc1ccc(Cl)cc1S(=O)(=O)Nc1cccc(CCN2CCC(N3CCCCC3)CC2)c1 [TCMDC-134076] | 49.77 |
| CC(C)(CNCCOc1ccc(Cl)cc1)c1nc(-c2ccc(Cl)c(O)c2)c(-c2ccnc(N)n2)[nH]1 [TCMDC-141161] | 36.73 |
| CN(C(=O)c1ccccc1)C1c2cc(C#N)ccc2OC(C)(C)C1O (stereo not drawn) [TCMDC-131573] | -17.79 |
| Cc1cc(N[C@@H](Cc2ccccc2)C(=O)NC2CCCC2)nc(NCCOc2ccccc2)n1 [TCMDC-134755] | 31.62 |
| NC1=NC(c2ccccc2)(c2ccccc2)C(=O)N1Cc1ccc(-c2cccnc2)cc1 [TCMDC-136999] | -17.43 |
| Cc1cccc(CN2CCC(Oc3ccc(NC(=O)c4cccs4)cc3Cl)CC2)n1 [TCMDC-133964] | 24.07 |
| CN(C)CCC1CCN(CCS(=O)(=O)c2cccc(Nc3ncc(-c4cccc(F)c4)cn3)c2)CC1 [TCMDC-134374] | 1.071 |
| COc1ccc(N2CCN(CCCCNC(=O)c3ccc(NC(=O)c4cc(Cl)cc(Cl)c4)cc3)CC2)c(OC)c1 [TCMDC-138158] | -3.672 |
| O=C(C=Cc1ccc(Cl)c(Cl)c1)NCCCCCN1CCCC(CCCNC(=O)C2CC2c2ccccc2)C1 (stereo not drawn) [TCMDC-139578] | 25.82 |
| O=C(NCc1cccc(F)c1)Nc1cccc(-c2ccc(-c3nc4ccc(C(F)(F)F)cc4[nH]3)cc2)c1 [TCMDC-133288] | -40.45 |
| Fc1ccc(-c2nc(NCc3cccc(C(F)(F)F)c3)nn2-c2cccc(C(F)(F)F)c2)cc1C(F)(F)F [TCMDC-133542] | -57.69 |
| Cc1cnc(NCC2CCCCC2)nc1N[C@@H](CC(C)C)C(=O)Nc1ccccc1 [TCMDC-134751] | -31.13 |

| Compound | % Inhibition [%] |
| --- | --- |
| O=C(/C=C/c1ccc(Cl)c(Cl)c1)NCCCCCN1CC[C@H](NC(=O)/C=C/c2ccccc2)C1 [TCMDC-139561] | -7.699 |
| O=C(N[C@H]1CCN(Cc2ccc(OCCCN3CCCCC3)cc2)C1)c1ccc(Cl)c(Cl)c1 [TCMDC-141772] | 60 |
| N#Cc1cccc(CN2CCCN(Cc3cccc(C(=O)Nc4ccc(Cl)cc4)c3)CC2)c1 [TCMDC-135962] | -1.409 |
| CCCCC1(c2ccc(F)cc2)NC(=O)N(CC(=O)c2cc(C)n(Cc3ccco3)c2C)C1=O (stereo not drawn) [TCMDC-125119] | 0.3946 |
| NC1=NC(c2ccccc2)(c2ccccc2)C(=O)N1CCOc1ccccc1 [TCMDC-136493] | -46.39 |
| CC1CCC2(CC1)NC(N)=NC(=N)N2OCCCCCCCCO (stereo not drawn) [TCMDC-131600] | 80.95 |
| Clc1ccc(-c2ncc(-c3ccncc3)[nH]2)cc1Cl [TCMDC-135775] | -31.04 |
| O=C(Cn1c(SCc2cccc(F)c2F)cc(=O)c2ccccc21)N(CCCn1ccnc1)Cc1ccc(-c2ccc(C(F)(F)F)cc2)cc1 [TCMDC-141467] | 68.26 |
| CC(C)c1ccc(NC(=O)Nc2ccc(CCNCCCc3ccccc3)cc2)cc1 [TCMDC-140707] | 4.807 |
| N#Cc1ccc(C=Cc2nccc3c2[nH]c2ccccc23)cc1 [TCMDC-124483] | -0.1389 |
| O=C(O)C(F)(F)F.c1cc(-c2ccc(CNCCCn3ccnc3)cc2)cc(-c2nc3ccccc3[nH]2)c1 [TCMDC-132541] | 99.24 |
| Oc1ccc(CCNCCCCCCNCCc2ccc(-c3ccccc3)cc2)cc1O [TCMDC-131268] | 113.1 |
| Cc1cc(C)c(-c2n[nH]c3c2C(c2cccc(Cl)c2)N(Cc2ccco2)C3=O)c(O)c1 (stereo not drawn) [TCMDC-125307] | -65.67 |
| c1ccc(Oc2ccc(Nc3ccnc(Nc4ccc5cn[nH]c5c4)n3)cc2)cc1 [TCMDC-138574] | -56.78 |
| CCc1nn2c(Nc3ccncc3)cc(C)nc2c1-c1ccccc1 [TCMDC-124917] | 106.8 |
| COc1ccc2ncc(C#N)c(CCN3CCC(NCc4ccc5c(c4)NC(=O)CO5)CC3)c2c1 [TCMDC-135645] | -0.6152 |
| CCN(CC)CCCCNc1cc(-c2[nH]c(-c3c(Cl)cccc3Cl)nc2-c2ccc3cc(OC)ccc3c2)ccn1 [TCMDC-141249] | 85.02 |
| CC(C)(C)NCCN(Cc1ccc(-c2ccc(C(F)(F)F)cc2)cc1)C(=O)Cn1c(CCc2cccc(F)c2F)nc(=O)c2c1CCC2 [TCMDC-140979] | 113.3 |
| COc1ccc2ncc(C#N)c(CCN3CCC(NCc4ccc5c(c4)OCCO5)CC3)c2c1 [TCMDC-135664] | 6.84 |
| O=[N+]([O-])c1nc(Br)n(Cc2ccc(Cl)cc2)n1 [TCMDC-125048] | 51.98 |
| CC(C)CNc1c2c(nc3cnn(-c4c5c(nc6cn[nH]c46)CCCC5)c13)CCCC2 [TCMDC-131555] | -4.273 |
| CCOc1cc(NC(=O)Nc2ccnc3ccccc23)cc(OC)c1 [TCMDC-139788] | 14.31 |
| CCCCCCCC1CC(CC(=O)Nc2ccnc3ccc(OC)cc23)CN1C(=O)OC(C)(C)C (stereo not drawn) [TCMDC-139304] | 29.24 |

| Compound | % Inhibition [%] |
| --- | --- |
| COc1cc2ccccc2cc1CNCCCCCCNCc1cc2ccccc2cc1OC [TCMDC-137955] | 4.122 |
| COc1ccc(-c2cccc(NC(=O)c3ccc(Cl)cc3)c2)cc1CN(C)CCN(C)C [TCMDC-132605] | -10.06 |
| COc1ccc(Oc2ccc(Nc3ccnc4ccc(C(F)(F)F)cc34)cc2)cc1OC [TCMDC-138310] | -11.17 |
| Cc1ccc(NC(=O)Nc2ccc(Cl)cc2)cc1-c1ccc(C(=O)Nc2ccncc2)cc1 [TCMDC-133702] | -59.17 |
| CCn1c(-c2nonc2N)nc2c(-c3cccc(NC(=O)Nc4ccc(C#N)cc4)c3)ncc(OCCCN)c21 [TCMDC-136194] | 88.46 |
| COc1cccc2cc(C(=O)N[C@@H](CC(C)C)C(=O)N[C@H](C=NN3CCOC3=O)CC(C)C)oc12 [TCMDC-136064] | 12.6 |
| COc1ccc(S(=O)(=O)NCC2CCCN(CCCCCNC(=O)/C=C/c3ccc(Cl)c(Cl)c3)C2)cc1 (stereo not drawn) [TCMDC-139595] | 95.6 |
| CC(C)n1c(CC2CCN(CC3CCN(C(=O)/C=C/c4ccc(Cl)c(Cl)c4)CC3)CC2)nc2ccccc21 [TCMDC-140372] | 82.38 |
| COc1ccc2nccc([C@@H](O)CN3CCC(NCc4cc5oc(=O)[nH]c5cc4F)CC3)c2c1 [TCMDC-141140] | 3.08 |
| O=C(Nc1ccc(OC2CCN(Cc3ccco3)CC2)c(Cl)c1)c1ccc2ncccc2c1 [TCMDC-133984] | 86.08 |
| O=C(Nc1cccc(CN2CCCN(Cc3ccccc3)CC2)c1)c1cc2ccccc2s1 [TCMDC-141864] | -29.46 |
| COc1cccc(CN2CCCC(OC(c3ccccc3)c3ccccc3)C2)c1O (stereo not drawn) [TCMDC-136385] | -25.83 |
| Cc1cccc2nc(-c3ccc(-c4cccc(NC(=O)COc5ccccc5C(N)=O)c4)s3)[nH]c12 [TCMDC-132133] | 0.7486 |
| CCCCCCN1CCCN(Cc2ccc(C(=O)Nc3ccc(CC)cc3)cc2)CC1 [TCMDC-136450] | 13.19 |
| COc1ccc(NC(=O)[C@H](Cc2ccccc2)Nc2cc(C)nc(NCC3CCCCC3)n2)cc1 [TCMDC-134929] | 14.59 |
| CC1(C)CC(=O)c2c(O)cc(OCc3ccncc3)cc2O1 [TCMDC-131348] | -21.15 |
| CCCCCCCSc1ccc(CC(C)NCC(O)c2cccc(Cl)c2)cc1 (stereo not drawn) [TCMDC-131493] | 21.35 |
| CCC(C)NC(=O)CN1CN(c2ccccc2)C2(CCN(C(=O)c3ccc(C(C)(C)C)cc3)CC2)C1=O (stereo not drawn) [TCMDC-125176] | -75.94 |
| NC1CCN(Cc2ccc(-c3ccc(-c4nc5ccccc5[nH]4)cc3)cc2)C1.O=C(O)C(F)(F)F (stereo not drawn) [TCMDC-133868] | 102.2 |
| O=C(NC1CC1)c1cnc(N2CCN(Cc3ccc(Cl)cc3)CC2)c(Cl)c1 [TCMDC-134601] | 8.945 |
| Cc1cc(Nc2c(C(N)=O)cnc3cc(-c4ccoc4)ccc23)ccc1N1CCN(C)CC1.Cl [TCMDC-135441] | -28.97 |
| COc1ccc2nccc([C@@H](O)CN3CCC(NC(=O)c4cccc(C(=O)c5ccccc5)c4)CC3)c2c1 [TCMDC-141283] | -43.58 |
| CC1(C)N=C(N)N=C(N)N1CCc1ccccc1 [TCMDC-125516] | 9.542 |
